The text below walks through data of PubChem BioAssay (NCATS).

Values without a mark were called inactive. Entries that show only a call come without a potency. Active and inactive are the calls of the source. Calls come from the whole dose curve; as a rule, active = well fitted inhibition curve with a large enough effect; inconclusive = small, poorly fitted or top-dose-only effect; inactive = flat fitted curve, though single readings scatter.

The assay concerns Nanoluciferase (engineered Oplophorus gracilirostris luciferase). The assay can be described thus: Primary Nanoluciferase (NLuc) qHTS assay for identification of artifact compounds. (AID 1845222).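 Note: NLuc secreted into diluted conditioned medium of S16 cells.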 To be noted: NLuc-conditioned medium, Nano-Glo luminescence, 5 min; series mostly up to 54.1 µM. The method, boiled down:
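Using secreted nanoluciferase in S16 culture medium (0.22 um filtered, 1:55 dilution), compounds were preincubated 15 min at RT. Signal was generated with Nano-Glo reagent (1:100) over 5 min.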
Consider `CC/C=C/CC1=C(CCCCC(CCC(=O)O)OC(C)=O)CCC1=O` (stereo unspecified), for which the Potency result is “inactive”.
For `Cc1cc2c(F)c(Oc3ncnn4cc(OCC(C)O)c(C)c34)ccc2[nH]1` (stereo unspecified), the Potency result was “inactive”.
Consider `COC1C(=O)CCC2(CO2)C1(O)C1(C)OC1CC=C(C)C` (stereo unspecified), for which the Potency entry was “inactive”.
The same measure, in the same setting: the entry for `C[C@@H]1CC[C@]2(C(=O)OC3OC(CO)C(O)C(O)C3O)CC[C@]3(C)C(=CCC4[C@@]5(C)CC[C@H](O)[C@](C)(C(=O)O)C5CC[C@]43C)C2[C@]1(C)O` (stereo partly specified) is “inactive”.
Take `O=C(O)/C=C/c1ccc(O)c(O[C@@H]2O[C@H](CO)[C@@H](O)[C@H](O)[C@H]2O)c1`: the Potency result was “inactive”.
For the molecule `C=C1C(=O)OC2/C=C(\CO)CC/C=C(\C=O)CC(OC(=O)CC(C)C)C12` (stereo unspecified), the Potency result was “inactive”.
For `CC(=O)OC[C@]12[C@H](OC(C)=O)C(=O)[C@@H]3[C@@H](OC(C)=O)[C@@]14O[C@@]3(C)COC(=O)c1cccnc1[C@@H](C)[C@H](C)C(=O)O[C@@H]([C@H](O)[C@@H]2OC(C)=O)[C@]4(C)O`, the Potency entry is “inactive”.
Consider `COc1c2c(c(C)c3c1C(=O)OC3)OC1(C)CC(O)C34OC(OC)(CC(OC(C)=O)C3(C)C1C2)OC4(C)C` (stereo unspecified), for which the Potency entry is “inactive”.
As for `CC1OC(OC2CCC3(C)C(CCC4(C)C3CC=C3C5CC(C)(C)CCC5(C(=O)OC5OC(CO)C(O)C(O)C5O)CCC34C(=O)O)C2(C)C)C(O)C(O)C1O` (stereo unspecified), the Potency entry was “inactive”.
As to `O=C(c1cccc(Cl)c1F)N1CCN(Cc2cccc(Nc3nccs3)n2)CC1`, the Potency result was “inactive”.
Still for that read-out and setting: the result for `CN(C)c1ccc2c(c1)OC(N)=C(C#N)C2c1cccc(C(F)(F)F)c1` (stereo unspecified) reads “inactive”; that for `CC(C)S(=O)(=O)N[C@H]1CCOC[C@@H]1c1ccc(-c2ccc(C#N)s2)cc1`, “inactive”.
Still for that read-out and setting: the result for `Cc1nc2ccc(Oc3ccc(F)cc3)cc2c(=O)n1C[C@H]1CCCN(C(C)C)C1` reads “inactive”; that for `COC(=O)C12C(=O)C(C)=C(O)C1(C)C(C)=CC1C3(CO)CCC(O)C(C)(C)C3CCC12C` (stereo unspecified), “inactive”.
On the same count and under the same terms, the result for `CC[C@H](CO)Nc1nc(NCc2ccc(-c3ccccn3)cc2)c2ncn(C(C)C)c2n1` reads “inactive”.
Take `CC1OC(OC2C(O)C(OC3CCC4(C)C(CCC5(C)C4CC=C4C6CC(C)(COC7OC(CO)C(O)C(O)C7O)CC(O)C6(C)CCC45C)C3(C)C)OC(C(=O)O)C2O)C(O)C(O)C1OC1OCC(O)C(O)C1O` (stereo unspecified): the activity, negative = inhibition is -3.08% [at 11.6 µM].
Regarding `CCCN1CCN(c2ccc(C(=O)NC3(C(=O)NCC#N)CCCCC3)cc2)CC1`, the Potency result is “inactive”.
Same read-out and setting: the result for `CC(C)=CC/C=C(\C)[C@H]1CC[C@]2(C)[C@@H]1[C@H](O)C[C@@H]1[C@@]3(C)CC[C@H](O)C(C)(C)[C@@H]3[C@@H](O[C@@H]3O[C@H](CO)[C@@H](O)[C@H](O)[C@H]3O)C[C@]12C` reads “inactive”; that for `Cn1cc(S(=O)(=O)c2ccc(Cl)cc2)c2cccc(N3CCNCC3)c21`, “inactive”; that for `COC(=O)C1=CO[C@@H](O[C@@H]2O[C@H](CO[C@@H]3O[C@H](COC(=O)/C=C/c4cc(OC)c(O)c(OC)c4)[C@@H](O)[C@H](O)[C@H]3O)[C@@H](O)[C@H](O)[C@H]2O)[C@@H]2C(CO)=CC[C@H]12`, “inactive”.
The same measure, in the same setting: the entry for `C/C=C1\[C@H](OC2OC(COC3OC(CO)C(O)C(O)C3O)C(O)C(O)C2O)OC=C(C(=O)OC)[C@H]1CC(=O)OCCc1ccc(O)cc1` (stereo partly specified) is “inactive”; for `C=CC(=O)N1CCN(C(=O)CNc2cc(I)c(Cl)cc2O)CC1` it is “inactive”.
Still for that read-out and setting: the entry for `Cc1cc(OCc2nc(-c3ccccc3Cl)cs2)ccc1OCC(=O)O` is “inactive”.
On to `CC[C@H](C)[C@H](NC(=O)[C@H]([C@@H](C)CC)N(C)C(C)=O)C(=O)N[C@H](C(=O)N[C@@H](CC(C)C)C(=O)[C@@]1(C)CO1)[C@@H](C)O`, for which the Potency entry is “inactive”.
For `C=CC1C(OC2OC(CO)C(O)C(O)C2O)OC=C(C(=O)OC)C1CC1CC(=O)CC(CCc2ccc(O)cc2)O1` (stereo unspecified), the Potency result was “inactive”.
Regarding `CC(=O)OC1C(O)CC2(C)C(CCC(C)C23Cc2c(O)cc(CO)c(C=O)c2O3)C1(C)C` (stereo unspecified), the Potency entry was “inactive”.
As for `O=C(C(c1ccccc1)c1ccccc1)N1CCN(CC(O)COc2cccc3ncccc23)CC1` (stereo unspecified), the Potency result was “inactive”.
Take `C=C1C(=O)OC2C1CCC(=C)C1CC(OC(C)=O)C(=C)C12` (stereo unspecified): the Potency result is “inactive”.
Take `COC(=O)N1CCC(n2ncc3c(N4CCOCC4)nc(-c4ccc(NC(=O)Nc5ccc(CO)cc5)cc4)nc32)CC1`: the Potency result is “inactive”.
With `CCC(O)C(C)C1CCC(C(C)C(=O)O)O1` (stereo unspecified), the Potency result is “inactive”.
In the case of `CC(=O)OC1/C(C)=C/C(=O)C(OC(C)=O)C(C)(C)/C=C/C(C)C(=O)C2(OC(C)=O)CC(C)C(OC(=O)c3ccccc3)C12` (stereo unspecified), the Potency entry was “inactive”.
